MCF10A rereplic – DNA re-replication induction in MCF 10a cells | Potency, µM (series often up to 46.1 µM), for the others: at the top dose activity, positive = re-replication, most hits filed as activators | 2.9% of 350,000 active | MCF 10A DNA re-replication, Hoechst nuclear intensity, 48 h; also: potency is read from the fitted curve at half-maximal effect; % of control where 0% means no effect; nearly all actives have a fitted effect of over 50% in size
Chronic BCR inh – inhibitors of chronic active B-cell receptor signaling. ABC-DLBCL IkBa-CBG/CBR reporter, luminescence ratio, 4 h. 0.05% of 340,000 active. AID 493014. Potency, µM (titrated, usually from 46.1 µM), without a hit: at the top dose activity change, negative = inhibition, actives largely listed as inhibitors; active = well fitted inhibition curve with a large enough effect in the signal ratio, with a control signal flat, not every such curve was filed as active; inconclusive = small, poorly fitted or top-dose-only effect, or effect the other way, or a change in a side signal; the % refers to the signal ratio;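 also: potency is read from the fitted curve at half-maximal effect; plate controls were basal doxycycline-induced cells for no effect and cells given 10 µM MG132 for full effect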
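TMD8 human ABC-DLBCL cells with doxycycline-inducible IκBα–green luciferase fusion and unfused red luciferase, in 0.5% FBS medium; compounds up to 46 uM, 4 h at 37C. Green/red luminescence ratio, filter-overlap corrected, fitted to concentration-response curves.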
Giardia kill – Giardia lamblia killing; Giardia lamblia trophozoite viability; activity change, % at 7.66 µM, hits read low; 0.15% of 340,000 active; in the data active = activity change below about -80%; inconclusive = between about -30% and that limit;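 also: parasites exposed to compound for two days anaerobically before the ATP read; % is scaled to controls: 0 for no effect and ±100 for the full control effect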
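Giardia trophozoites, 100 cells per well, were exposed to compounds for 48 hrs at 37 deg C under anaerobic conditions; viability was then read as ATP content by bioluminescence after 15-30 min at room temperature.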
SW480 rerep – induces DNA re-replication in SW480 colon adenocarcinoma cells. SW480 DNA re-replication, Hoechst DNA content imaging, 48 h. Potency, µM (top dose mostly 46.1 µM), for the others: at the top dose re-replication activation, usual class: activators. 1.8% of 340,000 active; also: potency is read from the fitted curve at half-maximal effect; % of control where 0% means no effect; nearly all actives have a fitted effect of over 55% in size
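Cells (250 per well) received 23 nL compound or DMSO by pin tool and were kept 48 hr at 37 C, 5% CO2. Nuclei were then stained with Hoechst for 40 min and scanned for DNA content.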
RORg inh – ROR gamma (mouse) transcription inhibition; 5.4% of 310,000 active; P51450; Drosophila S2 Gal4-RORgamma UAS-luciferase reporter, 20 h; Potency, µM (highest dose often 53.6 µM), without a hit: at the top dose activity change, negative = inhibition, usual class: inhibitors; also: potency is read from the fitted curve at half-maximal effect; % is scaled to controls: 0 for no effect and ±100 for the full control effect; nearly all actives have a fitted effect of over 60% in size
Target sequence (P51450 whole entry, looked up, the tested form may be a part): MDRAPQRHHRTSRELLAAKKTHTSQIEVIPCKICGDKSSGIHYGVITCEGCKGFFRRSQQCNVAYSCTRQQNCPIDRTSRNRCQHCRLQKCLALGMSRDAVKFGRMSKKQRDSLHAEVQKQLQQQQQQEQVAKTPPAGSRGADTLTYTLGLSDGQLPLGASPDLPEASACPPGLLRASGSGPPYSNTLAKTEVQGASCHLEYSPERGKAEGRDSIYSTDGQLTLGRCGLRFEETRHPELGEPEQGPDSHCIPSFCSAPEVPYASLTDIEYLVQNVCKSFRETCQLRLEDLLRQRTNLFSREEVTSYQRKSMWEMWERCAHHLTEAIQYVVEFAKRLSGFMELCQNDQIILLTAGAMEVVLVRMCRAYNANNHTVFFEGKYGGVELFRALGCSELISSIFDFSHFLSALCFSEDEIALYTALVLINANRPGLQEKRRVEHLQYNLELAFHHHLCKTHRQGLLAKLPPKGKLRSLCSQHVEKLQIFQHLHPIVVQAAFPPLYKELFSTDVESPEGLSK
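Stably transfected Drosophila Schneider cells are the test system, with ROR gamma fused to Gal4 and luciferase under UAS control; luminescence is read after 20 hr of 700 uM copper sulfate induction at ambient temperature.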
VP16 counter – inhibits Gal4-VP16 luciferase reporter, ROR gamma counter-screen. Drosophila S2 Gal4-VP16 UAS-luciferase, luminescence, 20 h. 3.5% of 310,000 active. Potency, µM (top dose mostly 53.6 µM), for the others: top-dose activity, negative = inhibition, hits mostly inhibitors. AID 2546;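 also: Gal4-VP16 expression switched on by copper sulfate through the metallothionein promoter; potency is read from the fitted curve at half-maximal effect; % is scaled to controls: 0 for no effect and ±100 for the full control effect; nearly all actives have a fitted effect of over 50% in size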
Starred values were filed as active, the others as inactive; [ ] = another dose, or the depositor's remark. Sampled rows, rich in hits. Any-hit rate of the full collection: about 8.3%. Unless noted, calls follow the shape of the dose curve; as a rule, active = well fitted curve in the direction sought with a large enough effect; inconclusive = small, poorly fitted or top-dose-only effect, or another doubt; inactive = no such curve, though single readings can be large; an effect the other way counts as inactive or inconclusive.

`COc1ccccc1/C=C/C=N/n1c(-c2ccccc2)n[nH]c1=S` gave MCF10A rereplic 0.9%, Chronic BCR inh inconclusive, Giardia kill 3.1, SW480 rerep -0.3%, RORg inh 0.398µM* and VP16 counter inconclusive.
Screening O=C1C(Cl)=C(N2CCCCC2)C(=O)C(Cl)=C1c1cnc(N2CCCCC2)s1 returned MCF10A rereplic 5.8µM*, Chronic BCR inh 13.6%, Giardia kill 19.2, SW480 rerep 5.8µM*, RORg inh inconclusive and VP16 counter inconclusive.
`O=C(COc1ccc2ccccc2c1)Nc1nccs1` gave MCF10A rereplic 12.1%, Chronic BCR inh inconclusive, Giardia kill inconclusive, SW480 rerep 5.2%, RORg inh 10µM* and VP16 counter 15.8µM*.
For CC1=NN(C(=O)c2ccc(Cn3nc(C)c([N+](=O)[O-])c3C)o2)C(O)(C(F)(F)F)C1 (configuration not stated) the results were MCF10A rereplic -3.8%, Chronic BCR inh -11.3%, Giardia kill 10.2, SW480 rerep -1.5%, RORg inh 2.51µM* and VP16 counter 7.08µM*.
For COc1ccnc(CSC(N)=Nc2cccc(C(F)(F)F)c2)c1 the results were MCF10A rereplic -32.4%, Chronic BCR inh inconclusive, Giardia kill 15.3, SW480 rerep inconclusive, RORg inh 6.31µM* and VP16 counter 12.6µM*.
COc1ccc(CC(=O)Nc2ccccc2-c2ccccc2)cc1OC was read as MCF10A rereplic 2.5%, Chronic BCR inh 3.6%, Giardia kill -4.3, SW480 rerep 1.2%, RORg inh 26.9% and VP16 counter -28.8%.
Screening Cn1c(N)c(C(=O)COC(=O)c2ccc(Cl)c(S(=O)(=O)N3CCCC3)c2)c(=O)n(C)c1=O returned MCF10A rereplic -1.5%, Chronic BCR inh 3.6%, Giardia kill -7.8, SW480 rerep -17.8%, RORg inh inconclusive and VP16 counter inconclusive.
`Cn1c(N=Nc2ccc(N3CCOCC3)cc2)[n+](C)c2ccccc21` gave MCF10A rereplic 26.4%, Chronic BCR inh -13.2%, Giardia kill -4.4, SW480 rerep 13µM*, RORg inh -44.6% and VP16 counter -0.4%.
CCOC(=O)N1CCN(C(=S)NC(=O)c2c(-c3c(Cl)cccc3Cl)noc2C)CC1 was read as MCF10A rereplic 2.0%, Chronic BCR inh 0.4%, Giardia kill -11.6, SW480 rerep 29.0%, RORg inh 0.251µM* and VP16 counter 0.794µM*.
CC(C)(C)NC(=S)NCc1ccco1 was read as MCF10A rereplic -37.2%, Chronic BCR inh -0.7%, Giardia kill -3.6, SW480 rerep -9.1%, RORg inh 0.7% and VP16 counter -0.1%.
For CC(C)N(C(=S)NC1CC2CCC1C2)c1ccccc1 (configuration not stated) the results were MCF10A rereplic 7.9%, Chronic BCR inh -6.0%, Giardia kill -10.4, SW480 rerep -5.6%, RORg inh inconclusive and VP16 counter -7.0%.
Screening Cc1ccc(C2Oc3ccccc3C3=C2C(c2cccs2)n2ncnc2N3)cc1 (configuration not stated) returned MCF10A rereplic 5.8µM*, Chronic BCR inh inconclusive, Giardia kill 2.0, SW480 rerep inconclusive, RORg inh 11.2µM* and VP16 counter inconclusive.
Cc1cc(OCC(=O)c2cccc(C(F)(F)F)c2)n2cnnc2n1 was read as MCF10A rereplic 4.9%, Chronic BCR inh -0.3%, Giardia kill -3.1, SW480 rerep -0.4%, RORg inh 3.5% and VP16 counter 4.6%.
For Cc1cc(C)cc(NS(=O)(=O)c2cnc(Cl)c(Cl)c2)c1 the results were MCF10A rereplic inconclusive, Chronic BCR inh 19.7%, Giardia kill -7.5, SW480 rerep -0.2%, RORg inh inconclusive and VP16 counter -12.1%.
O=C(O)c1ccc(N/N=C/c2cccc(F)c2)cc1 was read as MCF10A rereplic inconclusive, Chronic BCR inh inconclusive, Giardia kill inconclusive, SW480 rerep -0.3%, RORg inh -12.3%[10 µM] and VP16 counter -8.0%.

Compound activity as filed in PubChem.
